# “And” between values parts separate entries of the source, which are not always exact repeats. Equal values may be shown once. Records with an inconclusive call do not appear. Values without a mark were called inactive. The source made the active and inactive calls. Calls follow the shape of the dose curve; as a rule, active = well fitted cell-killing curve with a large enough effect in the repeat runs; inconclusive = weak or mixed curves, or effect the other way; inactive = flat fitted curve, though single readings scatter.
# Assay: qHTS assay to identify small molecule agonists of the constitutive androstane receptor (CAR) signaling pathway - cell viability counter screen (AID 1224836); also: nearly all actives have a fitted effect of over 45% in size
# Conditions: HepG2-CYP2B6-hCAR viability, CellTiter-Fluor, 23 h, PK11195 added to every well; series mostly up to 92.4 µM; viability change, negative = cytotoxic: at the top concentration
# Source text: U.S. Tox21 Program National Center for Advancing Translational Sciences [NCATS] NIH Chemical Genomics Center [NCGC] U.S. Environmental Protection Agency [EPA] National Institutes of Environmental Health Sciences [NIEHS] National Toxicology Program [NTP] U.S. Food and Drug Administration [FDA] Tox21 Assay Overview: The constitutive androstane receptor (CAR) is a nuclear receptor which regulates multiple drug metabolizing enzymes (DMEs) and transporters. Activating CAR will generally increase the transcription and subsequent translation of CYP2B6 and CYP3A4. These two DMEs represent about 50% of the drug metabolizing potential in the body. […] Recently, there have also been studies performed indicating CARs role in energy metabolism and cancer therapy. Therefore, inducing CARs activity could have a potential effect on diabetes and cancer. Identifying environmental toxins and compounds which modulate CAR, through the use of the Tox21 10K compound collection, will be an important step in determining the toxicity and potential therapeutic effects these factors will have on the human body. To differentiate true CAR agonists from cytotoxic substances, the assay is multiplexed with a cell viability assay.
# Tox21 Assay Protocol Summary: A double-stable (hCAR and CYP2B6-2.2kb) transfected cell line, derived from human hepatoma (HepG2) cells, was utilized for the duration of the quantitative high-throughput screens. The HepG2-CYP2B6-hCAR cells were dispensed at 2500 cells/4 uL/well in 1536-well white solid bottom plates using a Multidrop Combi. After the assay plates were incubated at 37 C/5% CO2 for 4 hrs, 23 nL of compounds at 15 concentrations (from 5-48 columns) or positive control (from 1 to 4 columns) were transferred to the assay plates using a Pintool station. One uL of PK11195 (final concentration = 0.75 uM) was added, using a Flying Reagent Dispenser, inside each well. After a 23 hr incubation period at 37 C/5% CO2, 1 uL of CellTiter-Fluor reagent was added into each well of the assay plates using a Flying Reagent Dispenser. The fluorescence intensity in the plates was then measured using a ViewLux plate reader.
# % is scaled to controls: 0 for no effect and ±100 for the full control effect; potency is read from the fitted curve at half-maximal effect.
SMILES,"viability change, negative = cytotoxic",Potency
Cc1cnc(C2=NC(C)(C(C)C)C(=O)N2)c(C(=O)O)c1 (stereo not given),-7.57%,–
CC(C)[C@@H](C(=O)O[C@@H](C#N)c1cccc(Oc2ccccc2)c1)c1ccc(Cl)cc1,–,inactive
C=CCc1ccccc1O,-3.31%,–
CCC(=O)O[C@@H]1C=C2CCC3C(CCC4(C)C3CC[C@@H]4OC(=O)CC)C2CC1 (stereo not given in full),11.6% [at 42.5 µM],–
NC(=O)CF,3.81%,–
CCOc1cccc(C2(N3CCN(c4ccccc4)CC3)CCC(C)CC2)c1 (stereo not given),3.56%,–
CCCN(CCC)c1c([N+](=O)[O-])cc(C(C)C)cc1[N+](=O)[O-],–,inactive
COc1cc(C[C@@H](C)N)c(OC)cc1Br,-19.8%,–
N#CC(C#N)=C(C#N)C#N,-10.4%,–
CCOC(=O)c1cncn1C(C)c1ccccc1 (stereo not given),0.293% [at 42.5 µM],–
CN1C(=O)CN=C(c2ccccc2)c2cc([N+](=O)[O-])ccc21,-0.0765% [at 42.5 µM],–
C[CH2][Hg][S]c1ccccc1C(=O)O,–,19.3 µM (active) and 11.9 µM (active)
Nc1ccccc1C(=O)OCCc1ccccc1,–,inactive
CCCCCCCCn1sccc1=O,–,61.3 µM (active) and 25.5 µM (active)
FC(Cl)(Cl)C(F)(Cl)Cl,-5.45%,–
CC(=O)OC(c1ccccc1)C(Cl)(Cl)Cl (stereo not given),-1.29%,–
CCCSP(=S)(OCC)Oc1ccc(SC)cc1 (stereo not given),5.66%,–
CCCCOC(=O)CCC(=O)OCCCC,-0.304%,–
CCCC[N+]1(C)[C@@H]2CC(OC(=O)[C@H](CO)c3ccccc3)C[C@H]1[C@@H]1O[C@@H]12 (stereo not given in full),5.73% [at 42.5 µM],–
C[C@@H]1C[C@@H]([C@H](O)CC2CC(=O)NC(=O)C2)C(=O)[C@@H](C)C1,–,969 nM (active)

SMILES,"viability change, negative = cytotoxic",Potency
O=C(O)C(F)(F)C(F)(F)C(F)(F)C(F)(F)C(F)(F)F,1.34%,–
CN(C1CCCCC1)C1CCCCC1,0.749%,–
Cc1ccccc1,0.0998%,–
ClCc1ccccc1Cl,6.84%,–
CNC(=O)Oc1cccc(N=CN(C)C)c1,0.605%,–
CCc1ccccc1N,-5.7%,–
OCCCl,-0.844%,–
CN(C)c1ccc(N=O)cc1,–,27.4 µM (active) and 43.3 µM (active)
O=C=NC1CCCCC1,-6.76%,–
O=C(N/N=C/c1ccc([N+](=O)[O-])o1)c1cc([N+](=O)[O-])cc([N+](=O)[O-])c1O,–,11900 nM (active)
CCCCCCCCCCCCN=C(N)N,0.263% [at 3.27 µM],–
CCOP(=S)(S)OCC,3.91%,–
C#C[C@]1(O)CC[C@H]2[C@@H]3CCC4=CC(=O)CCC4=C3C=C[C@@]21CC,0.6% [at 42.5 µM],–
C[N+]1(CCC(C(N)=O)(c2ccccc2)c2ccccc2)CCCCC1,9.45% [at 42.5 µM],–
COC(=O)C1(O)c2ccccc2-c2ccccc21,2.93%,–
Nc1cccc2ccccc12,–,inactive
C1CCNCC1,-2.17%,–
O=C(Cc1ccccc1)OCCc1ccccc1,1.62%,–
C[C@H](N)[C@H](O)c1ccc(O)c(O)c1,-17.8% [at 42.5 µM],–
CC1(C)[C@H](C(=O)O[C@H](C#N)c2cccc(Oc3ccccc3)c2)[C@@H]1C=C(Br)Br,–,inactive
